From PubChem BioAssay (NCI) come the findings set out here.

Molecules are shown by their SMILES. Compounds without any hit were thinned out: in the full panel of roughly 83,000, 20% have a hit.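 Compound tested at a single concentration for 48 hours in 96-well plates; a percent growth value below 10 was scored as active.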 A number with no mark means an inactive call. Activity calls are given as the source filed them.

The subject of this assay is COLO 205 colon. Description: NCI-60 one-dose screen, 48 h (100 = growth as untreated, 0 = no growth, -100 = all killed). As to conditions: 10 µM unless noted.
In the case of `COc1cc(C(=O)/C=C/c2c(-c3ccc(F)cc3)nc3sccn23)cc(OC)c1OC`, the growth is 12.3%.

Regarding `Nc1nc(N)c2c(n1)NC(c1ccc(F)cc1)C1CCc3ccccc3C1=N2` (configuration not stated), the growth is 48.4%.

`COc1ccc(-c2cc(-c3ccc(Cl)cc3)nc(NCCCCNc3ccnc4cc(Cl)ccc34)n2)cc1`: the growth was 30.4%.

Regarding `Cc1cc(C)nc(SCC(=O)Nc2cccc(N=Cc3ccccc3O)c2)n1`, the growth was 105%.

Turning to `O=C(Nc1ccc(Nc2ccncc2)cc1)c1ccc([N+](=O)[O-])cc1`, the growth is -50.3% (active).

Consider `O=C1COCCN1c1ccc(NCc2cn(Cc3cccc4ccccc34)c3ccccc23)cc1`, for which the growth is 93.6%.

For `O=C1/C(=C\c2cccn2Cc2ccccc2)c2ccccc2N1c1c(Cl)cccc1Cl`, the growth was -6.31% (active).

On to `CCCCCN(CCCCC)CCCCCCCCN1CCCc2ccccc21`, for which the growth was 88.5%.

With `CC(C)CSc1ncnc2nc[nH]c12`, the growth was 101%.

On to `CCN(CC)CCCC(C)Nc1ccnc2cc(Cl)c(SCc3ccccc3)cc12` (configuration not stated), for which the growth is -89.5% (active).

For the compound `O=C(Nc1ccc(C(=O)/C=C/c2ccc(N3CCOCC3)cc2)cc1)Nc1ccc([N+](=O)[O-])cc1`, the growth is 109%.

For the compound `Cc1ccc(-c2cn(C/C=C3\C=CN(S(=O)(=O)c4ccccc4)CC3)nn2)cc1`, the growth is 129%.

`CCOc1ccc2sc(NS(=O)(=O)c3ccc(N)cc3)nc2c1`: the growth was 103%.

`O=C(NCCCNC(=O)OCc1ccc2c(Br)cc(Br)c(O)c2n1)OCc1ccc2c(Br)cc(Br)c(O)c2n1`: the growth is -76.8% (active).

Regarding `C=CCc1nc2ccccc2s1`, the growth is 113%.

In the case of `CCN(CC)CCCNCc1cc(-c2ccccc2)nc2ccccc12`, the growth is 117%.

As to `C=C(C)[C@@H]1CC[C@]2(C(N)=O)CC[C@]3(C)[C@H](CC[C@@H]4[C@@]5(C)C/C(=C/c6cccnc6)C(=O)C(C)(C)[C@@H]5CC[C@]43C)[C@@H]12`, the growth is -23.6% [100 µM] (active).

As to `COC(=O)C(=Cc1ccccc1[N+](=O)[O-])C(=O)OC`, the growth is 38%.

For the compound `CCOC(CNC(=O)c1cccc([N+](=O)[O-])c1)OCC`, the growth is 108%.

Regarding `Cc1ccc(-c2cc(O)c(-c3ccc(C)cc3C)cc2O)c(C)c1`, the growth was 91.1%.

Turning to `Fc1cc2[nH]ncc2c2c3c(c(-c4cn[nH]c4)nc12)CCCC3`, the growth is -43.8% (active).

For the compound `O=C(CCN1CCCCC1)c1ccc(Cl)cc1`, the growth was 107%.

As for `CCOC(=O)C1=C(C(=O)c2ccc(Br)cc2)C(c2ccc(Br)cc2)NC(=S)N1` (configuration not stated), the growth was 118%.

Take `Cn1cc(-c2noc(-c3cn(C)c4ncc(F)cc34)n2)c2cc(Cl)ccc21`: the growth was 55.5%.

For the compound `O=[N+]([O-])c1cc([N+](=O)[O-])c(NN=C(c2ccc(O)cc2)c2ccc(O)cc2)cc1Cl`, the growth is 25.6%.

Regarding `NNC(=O)c1ccc(C(=O)NN)cc1`, the growth was 138%.

In the case of `CN(C)CCOc1ccc(/C(=C(/CCCl)c2ccccc2)c2ccccc2)cc1`, the growth is -93.6% (active).

For the compound `CC(=O)Nc1ccc2nc3ccc(NC(C)=O)cc3[n+](-c3ccccc3)c2c1`, the growth was 109%.

For `COc1ccc(/C=C(/C(=O)c2ccc(Cl)cc2)C(=O)C(F)(F)F)cc1`, the growth is 110%.

On to `COc1cc2c(c(OC)c1)C1c3cc(OC)ccc3NC(=O)N1CC2` (configuration not stated), for which the growth was 80.5%.

As for `COc1ccc(C=C2c3ccccc3-c3ccccc32)cc1`, the growth was 29.6%.

As to `O=S(=O)(c1ccc(N/N=C\c2ccccc2Cl)cc1)c1ccc(N/N=C/c2ccccc2Cl)cc1`, the growth is 97.1%.

In the case of `CSc1nc(N)c(N=Nc2ccc(S(=O)(=O)Nc3nnc(C)s3)cc2)c(=O)[nH]1`, the growth was 96.3%.

`C=C(C)[C@@H]1CC[C@]2(C)[C@H](CC=C3[C@@H]4[C@@H](C)[C@H](C)CC[C@]4(C(N)=O)CC[C@]32C)[C@@]1(C)CCC#N`: the growth was -78.9% [100 µM] (active).

In the case of `CCOC(=O)CC(c1ccccc1)C(C#N)c1ccccc1` (configuration not stated), the growth is 100%.

In the case of `Clc1ccc(/C=N/Nc2nc3ccccc3s2)c(Cl)c1`, the growth is 88.4%.

On to `CC1(C)CC[C@]2(C(=O)O)CC[C@]3(C)[C@H](CC[C@@H]4[C@@]5(C)CCC(=O)C(C)(C)[C@@H]5CC[C@]43C)[C@H]2[C@H]1OC(=O)C(F)(F)F`, for which the growth is -72% [100 µM] (active).
